High-throughput results as filed in PubChem BioAssay.
An excerpt weighted towards active compounds, which were near 2.5% of everything screened.
pAkt inh – HTS Assay for Inhibitors of Akt Phophorylation: Primary Screen; AID 651550, 2012; activity change, % for hits at 50 µM; 360,000 compounds, 0.32% hits; Neuro2A IGF-stimulated pAkt S473 HTRF, 20 min; active compounds read low; in the data active = activity change below about -80%; inconclusive = mostly about -51% to -80%; note: % is set by controls: 0 for no effect and ±100 for the full control effect
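Single-point screen (50 µM final compound) in Neuro2A cells stimulated 20 min with 6 nM IGF at 37 deg C. After lysis, Ser473-phosphorylated Akt read by HTRF (ex 330 nm, em 615/665 nm) as the 665/615 ratio.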
Mito fusion yeast – qHTS Assay for Small Molecule Inhibitors of Mitochondrial Division or Activators of Mitochondrial Fusion. Potency, µM (titrated, usually from 46.1 µM), for the others: at the highest dose growth rescue (activation), usual class: activators. S. cerevisiae fusion-defective mutant growth rescue, CellTiterGlo 48 h. 320,000 compounds, 0.23% hits; note: potency is the fitted concentration of half-maximal effect; % of control where 0% means no effect; nearly all actives have a fitted effect of over 45% in size
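Luminescent cell viability in 1536-well qHTS format served as the measure of rescued growth in ts fusion-mutant S. cerevisiae cultured on non-fermentable YPEG for 48 hours at 37C.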
Apoferritin bind – qHTS Assay for Identification of Novel General Anesthetics; 350,000 compounds, 0.074% hits; AID 485281, 2010; Potency, µM (doses to about 77.5 µM), for inactives: top-dose activity change, negative = displacement, most hits filed as inhibitors; apoferritin/1-aminoanthracene competitive binding, fluorescence; Ferritin light chain (Equus caballus), P02791; note: potency is the fitted concentration of half-maximal effect; % is set by controls: 0 for no effect and ±100 for the full control effect; nearly all actives have a fitted effect of over 20% in size
Target sequence (P02791 2-175 limits assumed): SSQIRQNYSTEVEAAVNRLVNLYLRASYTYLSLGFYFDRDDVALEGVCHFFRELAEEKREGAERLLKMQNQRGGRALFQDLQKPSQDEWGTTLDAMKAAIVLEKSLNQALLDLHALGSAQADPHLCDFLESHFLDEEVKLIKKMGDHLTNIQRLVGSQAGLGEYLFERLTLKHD
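Horse-spleen apoferritin (10 uM) was mixed with 50% saturated 1-aminoanthracene in PBS, exposed to compounds for 10 min at room temperature, and read for fluorescence (ex 380 nm, em 535 nm). Competitive displacement was fitted with a four-parameter Hill equation.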
TDP43 rescue – qHTS of TDP-43 Inhibitors; TDP-43 expressing yeast growth rescue, BacTiter-Glo, 24 h; Potency, µM (titrated, usually from 46.1 µM), inactives show top-dose growth rescue (activation), usual class: activators; 410,000 compounds, 1.8% hits; AID 652104, 2013; note: potency is the fitted concentration of half-maximal effect; % of control where 0% means no effect; nearly all actives have a fitted effect of over 50% in size
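In this qHTS, compounds that restore growth of yeast expressing TDP-43 appear as activators. Cells (OD600=0.02, galactose medium, raffinose-pregrown) are incubated with compound 24 hr at 30 deg C and growth is quantified by BacTiter-Glo.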
aSyn rescue – qHTS of alpha-syn Inhibitors; Yeast expressing alpha-synuclein, growth rescue, BacTiter-Glo, 24 h; Potency, µM (titrated, usually from 46.1 µM), for inactives: top-dose growth rescue (activation), hits mostly activators; 370,000 compounds, 0.14% hits; AID 652106, 2013; note: potency is the fitted concentration of half-maximal effect; % of control where 0% means no effect; nearly all actives have a fitted effect of over 65% in size
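Rescue of yeast growth: cells expressing toxic alpha-synuclein, induced in galactose at OD600 0.02, incubated with compound 24 h at 30 C. ATP luminescence quantified growth; inhibitors of toxicity appear as activators.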
CCT modulator – High-Throughput Screening for Modulators of Cytosolic Chaperonin Activity. AID 651819, 2012. purified chaperonin ATPase assay, HTRF ADP detection, 30 min. 360,000 compounds, 0.3% hits. activity change, % (no concentration beside the values), hits read low; in the data active = activity change below about -30%; note: % is set by controls: 0 for no effect and ±100 for the full control effect
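Nucleotide hydrolysis assay: TRiC at 20–40 nM final (set by batch activity) with 10 uM ATP, 30 min at 37 °C, in presence of 76 uM compound. Detection by competitive ADP HTRF, 30 min ambient.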
An asterisk follows results filed as active; i = inactive; ? = inconclusive; / = not tested or not shown; ! = not confirmed by another sample; [ ] = dose if it differs, or a comment. Unless noted, calls come from the whole dose curve; as a rule, active = well fitted curve in the direction sought with a large enough effect; inconclusive = small, poorly fitted or top-dose-only effect, or another doubt; inactive = no such curve, though single readings can be large; an effect the other way counts as inactive or inconclusive.

SMILES	pAkt inh	Mito fusion yeast	Apoferritin bind	TDP43 rescue	aSyn rescue	CCT modulator
CC(C)COC(=O)c1cccc2c1-c1ccccc1/C2=N\O	i	28%	-21%	?	-18%	0
C=C(C)C(O)/C=C/C=C/c1ccccc1 (centres undefined)	/	/	-8%[15.3 µM]	/	/	/
COc1ccc(C2=CC(=O)C[C@H](c3ccc4c(c3)OCO4)C2)cn1	i	11%	/	14%	2%	-4
COc1ccccc1NC(=O)CSc1nnc(NC(=O)Nc2ccc(C)cc2)s1	/	/	-13%	?	/	/
O=C(CO)[C@@H](O)C(O)[C@@H](O)CO (some centres undefined)	/	/	7%	/	/	/
CC(=O)NC(c1ccc(Cl)cc1Cl)c1ccc2cccnc2c1O (centres undefined)	i	5%	-21%	32µM*	?	-17
Cc1cc(/C=C2\C=Cc3ccccc32)cc(C)c1N	/	/	/	/	-22%	/
Cc1ccc(Cl)cc1NC(=O)COC(=O)CC1CCCCC1	i	17%	/	13µM*	4%	0
O=C(CCS(=O)(=O)c1ccc(Br)s1)NCc1cccs1	-82%*	-4%	-11%	-21%	-6%	0
Cc1cc(-c2ccc(C)c(S(=O)(=O)N3CC(=O)Nc4ccccc43)c2)on1	i	-10%	-8%	8%	-6%	-35*
CC(=O)c1c(C)[nH]c(C(=O)NCCc2ccccc2)c1C	-117%*	1%	-7%	30%	7%	-5
CC(=O)c1sc(Nc2ccc3c(c2)OCO3)nc1C	i	/	/	13µM*	30%	0
CCc1cc(C(C)=O)c(O)cc1OCCCCCC(C)(C)c1nn[nH]n1	/	/	-15%	/	/	/
CSc1ccc(CCNC(=O)c2c(C)nn(-c3ccc(F)cc3)c2-n2cccc2)cc1	/	/	26%	0%	6%	/
Nc1c(C(=O)Nc2ccccc2F)sc2nc(Cc3ccccc3)cc(C(F)(F)F)c12	-109%*	2%	-4%	-5%	-1%	-1
CCC(=O)N1N=C(c2ccc(C)o2)CC1c1ccc(OC)cc1 (centres undefined)	i	1%	-10%	22%	4%	-2
CCOc1ccc(C2=C(C(=O)CC)Sc3nncn3N2C(=O)CC)cc1	/	/	-11%	20µM*	/	/
Cc1ccc(NC(=O)c2sccc2-n2cccc2)c(C)c1	i	27%	?	22µM*	7%	0
CCOc1ccc(CCNC(=O)CCn2c(=O)c3cccn3c3ccc(F)cc32)cc1OCC	/	/	?	8%	/	/
COc1cccc(C2=CC(=O)C[C@H](c3ccc4c(c3)OCO4)C2)c1	i	19%	/	18µM*	0%	-2
O=[N+]([O-])c1cnc(Sc2ccncn2)s1	i	-16%	0%	?	-71%	-1
COC(=O)C1C(O)=C(C=NCc2ccccc2)C(=O)CC1(C)C (centres undefined)	-114%*	3%	-7%	-2%	7%	0
COc1ccc(-c2cnc3c(NC(C)=O)cc(-c4ccc(C(=O)NC5CC5)cc4)cn23)cc1OC	i	/	/	21%	-6%	-1
O=C(COc1ccccc1Cl)NC(=S)Nc1ccccc1N1CCCC1	i	-17%	1%	16µM*	6%	-1
COc1ccc(CNCCCC(=O)Nc2c(Cl)ccc(C)c2Cl)cc1OC	i	8%	-8%	-27%	-6%	-48*
SMILES	pAkt inh	Mito fusion yeast	Apoferritin bind	TDP43 rescue	aSyn rescue	CCT modulator
CCc1nc(N2CCN(C(=O)CCCl)CC2)c2c3c(sc2n1)CCCC3	i	/	/	20µM*	10%	-2
Cc1ccc(S(=O)(=O)N2CCN(c3nc(-c4cnccn4)nc4ccccc34)CC2)cc1	/	/	/	/	-17%	/
Cc1nc2sccn2c(=O)c1CCN1CCC(=C(c2ccccc2)c2ccc(F)cc2)CC1	/	18µM*!	-19%	/	1%	/
Cc1ccc(-c2cc(C(=O)NCCCN3CCOCC3)c3ccccc3n2)cc1	i	-5%	/	6%	1%	1
CC(C)NS(=O)(=O)c1ccc2nc(NC(=O)c3cncc(Br)c3)sc2c1	/	/	-3%	8%[9.22 µM]	/	/
O=C(CC1(O)C(=O)N(Cc2ccc3c(c2)OCO3)c2ccccc21)c1ccccc1 (centres undefined)	i	3%	?	-5%	14%	-7
Cc1cc(C)cc(NC(=O)C(=O)NCC(c2ccc3c(c2)OCO3)N2CCN(C)CC2)c1 (centres undefined)	/	/	-23%	25%	/	/
COc1ccccc1OCCn1c(CCNC(=O)C2CCCCC2)nc2ccccc21	/	/	/	/	1%	/
CC(C)c1ccc(Nc2c(-c3ccccc3O)nc3cnccn23)cc1	/	/	-12%	25µM*	/	/
NC(=O)c1ccccc1N/C=C/C(=O)c1ccco1	i	-5%	-3%	8%	26%	-60*
CCOC(=S)SCC(=O)Nc1nc(C)c(C)s1	i	-4%	-2%	22µM*	-1%	-1
Cc1cc(C)c(S(=O)(=O)NCc2ccc3c(c2)OCO3)cc1C	i	-1%	-19%	?	20%	0
CCOC(=O)c1cnc2cc(C(F)(F)F)ccc2c1Nc1ccc(F)cc1F	/	/	-18%	9%	/	/
COc1cccc(CNC(=O)CCc2c(C)c3cc4c(C)coc4cc3oc2=O)c1	/	/	-11%	15%	/	/
CCOC(=O)C1CCN(CC(C)(C)NS(=O)(=O)c2ccc(Cl)cc2)CC1	i	5%	2%	-15%	7%	0
Clc1ccccc1COc1ccccc1-c1nnco1	i	3%	?	3.2µM*	15%	-2
O=C(CNC(=O)c1ccc2c(c1)OCO2)N/N=C(Br)/C=C/c1ccccc1	i	3%	7.1µM*	9%	2%	0
O=C(CSc1ccc2ccccc2c1)Nc1ccncc1	i	7%	?	4%	?	-4
O=C(C1=C(O)C(=O)N(Cc2ccco2)C1c1cccnc1)c1cc2ccccc2o1 (centres undefined)	-82%*	-4%	-17%	-11%	13%	-1
O=C(CSc1cnc2ccccc2n1)c1ccc(F)cc1	i	17%	-8%	18µM*	3%	0
O=C1C=C(c2ccc(Oc3ccccc3)cc2)C[C@@H](c2ccc3c(c2)OCO3)C1	i	?	/	14%	-1%	-4
